OPRM1-OPRD1 inv = inverse agonists of human mu-delta opioid receptor heterodimerization. cell-based MOR-DOR heterodimer luminescence, inverse agonism. inhibition, % at 9.3 µM. P35372+P41143. 0.21% of 340,000 active; in the data active means inhibition above about 22%, passing the limit was not always enough;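 further: 0% = cells with DMSO and 100% = wells without cells with DMSO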
Target sequence (P35372 whole entry, looked up): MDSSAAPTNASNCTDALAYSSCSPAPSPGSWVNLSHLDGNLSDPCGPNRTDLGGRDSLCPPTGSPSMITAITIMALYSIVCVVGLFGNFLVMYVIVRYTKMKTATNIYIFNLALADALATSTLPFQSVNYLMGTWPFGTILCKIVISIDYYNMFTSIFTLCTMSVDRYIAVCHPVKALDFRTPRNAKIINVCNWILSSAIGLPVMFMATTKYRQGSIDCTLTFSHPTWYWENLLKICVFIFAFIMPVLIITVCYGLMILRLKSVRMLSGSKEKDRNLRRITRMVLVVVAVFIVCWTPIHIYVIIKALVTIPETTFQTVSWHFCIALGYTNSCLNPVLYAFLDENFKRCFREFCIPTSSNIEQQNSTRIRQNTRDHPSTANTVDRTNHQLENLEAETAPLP
Target sequence (P41143 whole entry, looked up): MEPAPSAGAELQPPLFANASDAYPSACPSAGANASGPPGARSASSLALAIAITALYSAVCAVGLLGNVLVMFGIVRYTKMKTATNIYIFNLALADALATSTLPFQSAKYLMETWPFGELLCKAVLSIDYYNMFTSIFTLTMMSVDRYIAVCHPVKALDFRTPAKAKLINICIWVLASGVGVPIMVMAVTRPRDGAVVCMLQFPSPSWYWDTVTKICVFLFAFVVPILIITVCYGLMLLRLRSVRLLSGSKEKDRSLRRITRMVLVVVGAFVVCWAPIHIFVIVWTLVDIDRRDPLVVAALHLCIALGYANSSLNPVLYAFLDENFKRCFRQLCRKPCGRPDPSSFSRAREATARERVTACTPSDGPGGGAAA
HTR5A inv ctr = inverse agonist of human HTR5A in OPRM1-OPRD1 counter-screen; 0.083% of 340,000 active; inhibition, % at 9.3 µM; P47898; AID 504634; HTR5A cell line, luminescence, inverse agonism; in the data active means inhibition mostly above about 23%, no sharp cut-off; inactive means mostly below about 18%;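 further: 0% = cells with DMSO and 100% = no-cell wells with DMSO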
HTR5A ag = HTR5A agonism, opioid heterodimer counter-screen; activation, % at 9.3 µM; 0.61% of 340,000 active; HTR5A agonist assay, luminescence, cell-based; in the data active means activation mostly above about 9.5%, no sharp cut-off; inactive means mostly below about 7.6%;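 further: 0% = cells with vehicle only and 100% = reference agonist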
MOR-DOR ag-1 = OPRM1-OPRD1 heterodimerization agonism. P35372+P41143. cells, luminescence. activation, % at 9.3 µM. 0.3% of 340,000 active. AID 504326;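 further: 0% = vehicle-treated cells and 100% = reference agonist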
MOR-DOR ag-2 = counter-screen for HTR5A agonists: OPRM1-OPRD1 heterodimerization agonism. shares compounds with HTR5A ag. U2OS counter-screen cells, complementation luminescence, 3 h. activation, % at 9.3 µM. 13% of 800 active. AID 504913
HTR5A ag confirm = confirmation of human HTR5A agonists; 17% of 800 active; HTR5A agonist cell assay, luminescence; activation, % at 9.3 µM; shares compounds with HTR5A ag; in the data active means activation above about 17%;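 further: 0% = cells with vehicle only and 100% = full reference agonist response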
An asterisk follows results filed as active; / = not tested or not shown; ! = not confirmed by another sample. A selection: hits, their analogues and other compounds. The true share with any hit is near 1.1%. Unless noted, no stated cut-off is given here; in the data, active means activation above about 18%; inactive means the rest.

SMILES	OPRM1-OPRD1 inv	HTR5A inv ctr	HTR5A ag	MOR-DOR ag-1	MOR-DOR ag-2	HTR5A ag confirm
CC12CCC(O)CC1=CCC1C2CCC2(C)C3=NN=CC3CC12 (stereo unspecified)	-5	4	-1	1	/	/
CC(C)(C)OC(=O)N1CCC(NC(=O)c2nc[nH]c2C(=O)N2CCN(c3ccccc3)CC2)CC1	5	0	3	-1	/	/
COc1ccc(N=Cc2cc(Cc3ccccc3Cl)cc([N+](=O)[O-])c2O)cc1OC	-3	-10	4	1	/	/
Cc1nn(-c2ccc(Cl)cc2)c2sc(C(=O)N3CCN(c4ccccn4)CC3)cc12	14	-56	22*	-3	1	-1
Cc1nc2ccc(NC(=O)c3cccs3)cc2c(=O)n1Cc1ccc(Cl)cc1	-9	-39	15*	2	-2	-3
COc1ccccc1NS(=O)(=O)c1ccc(C)c(C(=O)NC2CCN(Cc3ccccc3)CC2)c1	-30	1	0	6	/	/
COc1ccc(OC)c(Nc2nc(N)nc(CCl)n2)c1	-1	-53	17*	0	1	10
CC(NC(=O)c1ccco1)c1ccc2c(c1)OCCO2 (stereo unspecified)	0	-14	15*	0	2	-3
CCOc1ccccc1C(=O)NCC(=O)NNC(=O)c1cccs1	8	9	-4	-2	/	/
Cc1ccc(C)c(S(=O)(=O)NCc2ccncc2)c1	3	0	15*	-1	4	2
O=C(NCCCNC(=O)c1ccccn1)c1ccc(Cl)cc1	-2	-52	18*	0	0	4
O=C(COC(=O)[C@@H]1CCCN1S(=O)(=O)c1ccccc1F)NCc1ccc2c(c1)OCO2	12	-44	17*	-3	1	5
Cc1nc(NC(=O)COc2ccccc2)sc1C(=O)Nc1cccc(Cl)c1	-16	-46	18*	3	4	4
CCOC(=O)c1c(-c2ccc(C)cc2)csc1NC(=O)c1cc2ccccc2oc1=O	8	10	18*	-1	1	-5
CC1(C)Cc2c(C#N)c(SCCC#N)nc(N3CCOCC3)c2CS1	1	-8	15*	0	1	3
O=C(CCl)N(c1ccc(Cl)cc1)c1c[nH]c2ccccc12	-12	-27	16*	2	1	21*
CCCCCC(=O)Nc1cc(S(=O)(=O)N2CCOCC2)ccc1Oc1ccc(OCC)cc1	18	-31	2	-4	/	/
COc1cc(NC(=O)COc2ccccc2[N+](=O)[O-])ccc1NC(=O)c1cccs1	-50	-42	16*	9	7	9
COc1ccccc1NCC(=O)N/N=C/c1sccc1C	-16	-74	26*	3	2	6
NNc1nc(Nc2ccc([N+](=O)[O-])cc2)nc(N2CCCCCC2)n1	19	16	-3	-4	/	/
CS(=O)(=O)c1ccc(Cl)c(NC(=O)c2cc(=O)[nH]c3ccc(S(=O)(=O)N4CCOCC4)cc23)c1	4	-15	-2	-1	/	/
Cc1ccc(CCNC(=O)C2CCC(=O)N2Cc2ccc(F)cc2)cc1 (stereo unspecified)	5	7	-2	-1	/	/
CCOc1ccc(-c2nnc(NC(=O)Cc3ccc(OC)cc3)o2)cc1	10	4	-1	-2	/	/
O=C(CCNC(=O)C1CCN(S(=O)(=O)c2ccc(F)cc2)CC1)NCc1ccccc1Cl	11	-10	-1	-2	/	/
CC1Cc2ccccc2N1C(=O)COC(=O)c1n[nH]c(=O)c2ccccc12 (stereo unspecified)	7	-97	40*	-2	6	1
SMILES	OPRM1-OPRD1 inv	HTR5A inv ctr	HTR5A ag	MOR-DOR ag-1	MOR-DOR ag-2	HTR5A ag confirm
C=C1C(=O)OC2CC1C(O)CC(C)=CCCC(C)=CC(O)CC2C (stereo unspecified)	4	-71	18*	-1	-2	-4
CCCNS(=O)(=O)c1cc(CN2C(=O)c3cccnc3C2=O)ccc1OC	10	12	-3	-2	/	/
Cc1ccc(-c2n[nH]c(=S)n2/N=C/C=C\c2ccccc2[N+](=O)[O-])cc1	-13	9	-4	3	/	/
CCOC(=O)c1cc2sc(C)cc2n1CC(=O)N1CCOCC1	-1	9	-4	0	/	/
O=C(/C=C/c1ccc([N+](=O)[O-])cc1)Nc1cccc(S(=O)(=O)NC2=NCCCCC2)c1	-21	-11	3	4	/	/
O=C1C(Cl)=C(N2CCOCC2)C(=O)N1c1cccc(C(F)(F)F)c1	-2	-10	14*	0	2	6
C=CCN1CCc2c(cc(O)c(O)c2Cl)C(c2ccccc2)C1 (stereo unspecified)	-27	-92	26*	5	1	4
Cc1cccc(NS(=O)(=O)c2ccc(C)c(C(=O)NCC(c3ccco3)N3CCCCC3)c2)c1 (stereo unspecified)	2	-7	3	0	/	/
COc1ccc(-c2nn(-c3ccccc3C)cc2CNCCc2cnc[nH]2)cc1F	-42	10	-3	9	/	/
CN(CC(=O)Nc1ccc(Cl)cc1)C(=O)CCc1nc2sc3c(c2c(=O)[nH]1)CCCC3	-66	-46	21*	10	6	15
O=C(Nc1cccc(Cl)c1)c1nc[nH]c1C(=O)N1CCN(c2ccccc2)CC1	0	4	4	0	/	/
CCOc1ccc2nc(NC(=O)Nc3ccccc3)sc2c1	-21	-55	20*	3	4	0
O=C(NCc1ccc2c(c1)OCO2)c1cnc2n(c1=O)CCS2	5	-53	19*	-1	0	0
Cc1cccc(Nc2nc(N)nc(CCl)n2)c1	1	-69	20*	0	21*	31*
Cc1ccc(OCCn2c(C)c(/C=N/n3cnnc3)c3ccccc32)cc1	-1	-31	21*	0	10	-1
COc1ccc(NC(=O)Nc2c(SC)nsc2SC)cc1	-2	-4	-2	0	/	/
CN1CCN(C(c2ccc(Cl)cc2)c2cc(Cl)c3cccnc3c2O)CC1 (stereo unspecified)	-59	-9	4	11	/	/
COc1cc(O)c(C(CCN2CCCCC2)c2ccc(N(C)C)cc2)c(OC)c1 (stereo unspecified)	-3	-76	26*	1	45*	-5
COc1ccc(-c2noc(N3CCC(C(=O)NC(C)c4ccccc4)CC3)n2)cc1 (stereo unspecified)	9	-12	3	-2	/	/
CCOC(=O)c1ccc(NS(=O)(=O)c2cc(-c3nnnn3CC)ccc2OC)cc1	-12	-41	16*	2	20*	0
COc1cccc(CNCCc2c[nH]c3ccccc23)c1OCc1ccc(F)cc1	-79	-14	2	13	/	/
CN1C(=O)c2cccc3c(S(=O)(=O)N4CCCC4C(=O)O)ccc1c23 (stereo unspecified)	5	-49	17*	-1	0	0
CCOc1cc(C(=O)OCc2ccc([N+](=O)[O-])cc2)ccc1OCC(=O)N1CCOCC1	0	-43	17*	0	1	1
CC(C)c1ccc(Nc2ccc(C(=O)O)cc2[N+](=O)[O-])cc1	11	-10	3	-2	/	/

Bioassay records (PubChem)
